Compound activity from PubChem BioAssay.
FLuc modulator – firefly luciferase modulation, counter-screen for miR-21 project; Potency, µM (top dose mostly 57.5 µM), without a hit: at the top dose activity change, negative = inhibition, usual class: inhibitors; P08659; actives 6.9% (n = 360,000); purified FLuc, Km substrates, luminescence inhibition;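 note: plate controls were vehicle for no effect and reference inhibitor for full effect; nearly all actives have a fitted effect of over 55% in size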
Target sequence (P08659 whole entry, looked up): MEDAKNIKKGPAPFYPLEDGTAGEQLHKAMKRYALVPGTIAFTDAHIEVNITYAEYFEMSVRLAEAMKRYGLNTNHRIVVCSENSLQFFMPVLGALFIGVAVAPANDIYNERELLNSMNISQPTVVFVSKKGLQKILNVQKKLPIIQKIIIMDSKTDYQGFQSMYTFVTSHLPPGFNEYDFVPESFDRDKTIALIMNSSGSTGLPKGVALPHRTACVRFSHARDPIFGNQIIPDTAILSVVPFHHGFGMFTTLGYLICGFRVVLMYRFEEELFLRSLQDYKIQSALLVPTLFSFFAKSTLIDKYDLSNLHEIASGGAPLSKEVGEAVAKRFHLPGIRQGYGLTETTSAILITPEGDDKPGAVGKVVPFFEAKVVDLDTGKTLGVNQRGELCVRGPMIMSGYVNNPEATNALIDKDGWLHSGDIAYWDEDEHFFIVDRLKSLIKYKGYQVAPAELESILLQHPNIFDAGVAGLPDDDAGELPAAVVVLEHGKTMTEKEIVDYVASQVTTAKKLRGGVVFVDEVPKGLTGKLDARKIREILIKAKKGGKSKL
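Biochemical qHTS of compounds, final roughly 60 µM downward over six points, against 10 nM purified firefly luciferase using Km concentrations of substrates (10 uM D-luciferin, 10 uM ATP) in Tris acetate pH 7.5 buffer; luminescence output.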
SMN2 splice enh – SMN2 splice variant enhancement | actives 2.8% (n = 210,000) | Potency, µM (doses to about 46.1 µM), inactives show top-dose activity change, positive = activation, most hits filed as activators | AID 1458 | HEK293 SMN2-luciferase splicing reporter, luminescence, 30-36 h; note: % of control where 0% means no effect; nearly all actives have a fitted effect of over 55% in size
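qHTS luciferase splicing reporter: luminescence rises when SMN2 exon 7 is included in transfected HEK293 cells. Compound exposure lasted 30-36 h at 37C, with 4.5 mM final sodium butyrate as control, followed by a ONE-Glo read.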
Rab9 promoter act – Rab9 promoter activation | Huh7 Rab9 promoter-luciferase reporter, luminescence, 24 h | AID 485297 | actives 2.8% (n = 320,000) | Potency, µM (top dose mostly 9.22 µM), without a hit: top-dose activation, negative = inhibition, usual class: activators; note: % of control where 0% means no effect; nearly all actives have a fitted effect of over 60% in size
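Luminescence read-out: Huh7 cells stably expressing Rab9-luciferase, treated 24 h with compound at 37 °C, then lysed with luciferase reagent for 10 min at ambient before reading.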
NPC1 promoter act – NPC1 promoter activation. Huh7 NPC1 promoter luciferase reporter, 24 h. Potency, µM (titrated, usually from 9.22 µM), for the others: top-dose activation, most hits filed as activators. actives 2.4% (n = 320,000). AID 485313; note: % of control where 0% means no effect; nearly all actives have a fitted effect of over 60% in size
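Readout is luciferase luminescence, reflecting NPC1 promoter activation in stably transfected Huh7 cells after 24 h compound exposure at 37 °C in reduced-serum medium with 10% FBS.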
ELG1 genotox – inducers of genotoxicity in HEK293T ELG1-luciferase cells | AID 504466 | actives 1.3% (n = 330,000) | HEK293T ELG1-luciferase reporter, luminescence, 16 h | Potency, µM (top dose mostly 46 µM), for the others: at the highest dose activity change, positive = activation, actives largely listed as activators; note: % of control where 0% means no effect; nearly all actives have a fitted effect of over 60% in size
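DMSO vehicle served as control against compound-treated ELG1-luciferase HEK293T cells; exposure lasted 16 hr at 37 °C and 5% CO2, followed by ONE-Glo luminescence detection after 30 min.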
Starred values were filed as active, the others as inactive. The list is not random: actives were taken first. Their share in the collection is about 7.5%. Calls come from the whole dose curve; as a rule, active = well fitted curve in the direction sought with a large enough effect; inconclusive = small, poorly fitted or top-dose-only effect, or another doubt; inactive = no such curve, though single readings can be large; an effect the other way counts as inactive or inconclusive. Potency is the fitted concentration of half-maximal effect.

Results for Cc1cc2ccccc2n1CCNC(=O)C1CCCC1 ?
FLuc modulator: 2%; SMN2 splice enh: -8%; Rab9 promoter act: 1%; NPC1 promoter act: -3%; ELG1 genotox: 1%

What do the screens show for `O=C1c2sc3nc4n(c(=O)c3c2CCC1Br)CCCCC4` (centres undefined)?
FLuc modulator: 19µM*; SMN2 splice enh: -4%; Rab9 promoter act: inconclusive; NPC1 promoter act: 29%; ELG1 genotox: inconclusive

What do the screens show for `COCC(C)n1c(C)cc(C(=O)CSc2nnc(N)s2)c1C` (centres undefined)?
FLuc modulator: 8.5µM*; SMN2 splice enh: inconclusive; Rab9 promoter act: 4µM*; NPC1 promoter act: inconclusive; ELG1 genotox: 8.2µM*

Results for O=C(C/C(=N/O)c1ccccc1O)C(F)F ?
FLuc modulator: 1%; SMN2 splice enh: 16%; Rab9 promoter act: 3%; NPC1 promoter act: -4%; ELG1 genotox: 2%

What do the screens show for `COc1ccc(OC)c(S(=O)(=O)NC(C)c2cnn(-c3ccccn3)c2C)c1` (centres undefined)?
FLuc modulator: 2%; Rab9 promoter act: 9%; NPC1 promoter act: 1%; ELG1 genotox: -1%

How did CCN(c1ccc(C)cc1)S(=O)(=O)c1nnc(NC(=O)c2ccco2)s1 do in these assays?
FLuc modulator: 0%; Rab9 promoter act: -15%; NPC1 promoter act: 2%; ELG1 genotox: 0%

How did CCOC(=O)Cc1csc(NC(=O)c2sc3nc4c(C)cc(C)cc4cc3c2N)n1 do in these assays?
FLuc modulator: inconclusive; SMN2 splice enh: 22µM*; Rab9 promoter act: 22%; NPC1 promoter act: 18%; ELG1 genotox: inconclusive

What do the screens show for `COc1ccc(-n2c(C)cc(/C=C3\SC(=O)NC3=O)c2C)cc1`?
FLuc modulator: 12µM*; Rab9 promoter act: inconclusive; NPC1 promoter act: inconclusive; ELG1 genotox: inconclusive

Results for Cc1c(N=Cc2ccc(-c3ccc(Cl)cc3)o2)c(=O)n(-c2ccccc2)n1C ?
FLuc modulator: 9.5µM*; SMN2 splice enh: -34%; Rab9 promoter act: 4%; NPC1 promoter act: -4%; ELG1 genotox: 6%

What do the screens show for `COCC(C)N=C1NN=C(c2c[nH]c3ccccc23)CS1` (centres undefined)?
FLuc modulator: 21µM*; Rab9 promoter act: inconclusive; NPC1 promoter act: 19%; ELG1 genotox: inconclusive

What do the screens show for `CCCCCOc1ccc(C(=O)Nc2ccc(N3CCOCC3)cc2N2CCOCC2)cc1`?
FLuc modulator: -1%; Rab9 promoter act: 4%; NPC1 promoter act: -7%; ELG1 genotox: 1%

How did COc1ccc(C(=O)NC(=O)NC2(C(Cl)(Cl)Cl)OCCO2)cc1 do in these assays?
FLuc modulator: 0.95µM*; SMN2 splice enh: 2.2µM*; Rab9 promoter act: 0.25µM*; NPC1 promoter act: 0.35µM*; ELG1 genotox: 0.65µM*

Results for CC(C)Cn1nc(NC(=O)C(C)(C)C)c2cc3ccccc3nc21 ?
FLuc modulator: -1%; SMN2 splice enh: -5%; Rab9 promoter act: -7%; NPC1 promoter act: -1%; ELG1 genotox: 2%

Results for Cc1ccc(CN2CCN(Cc3nc(C(C)C)cs3)CC2CCO)cc1 (centres undefined) ?
FLuc modulator: 0%; Rab9 promoter act: -2%; NPC1 promoter act: -5%; ELG1 genotox: -8%

What do the screens show for `COc1cccc(CC(=O)Nc2ccc3nc(C)sc3c2)c1`?
FLuc modulator: 17µM*; SMN2 splice enh: 6%; Rab9 promoter act: 14%; NPC1 promoter act: 28%; ELG1 genotox: 17%

What do the screens show for `CS/C(Nc1cc(Cl)ccc1Cl)=C(/C#N)C(=O)c1ccco1`?
FLuc modulator: 2.1µM*; Rab9 promoter act: inconclusive; NPC1 promoter act: inconclusive; ELG1 genotox: 21µM*

What do the screens show for `CCCn1cnc2cc(NC(=O)c3cccs3)ccc21`?
FLuc modulator: 11µM*; SMN2 splice enh: 16µM*; Rab9 promoter act: 2.8µM*; NPC1 promoter act: inconclusive; ELG1 genotox: 12%

What do the screens show for `CC(=O)c1ccc(N2CCN(C(=O)c3cc(-c4cccnc4)nc4ccc(Br)cc34)CC2)cc1`?
FLuc modulator: 11µM*; SMN2 splice enh: -19%; Rab9 promoter act: 0%; NPC1 promoter act: 2%; ELG1 genotox: -9%

What do the screens show for `COc1ccc(NC(=O)Nc2ccc(F)cc2F)cc1`?
FLuc modulator: 5.4µM*; SMN2 splice enh: 20µM*; Rab9 promoter act: 2.8µM*; NPC1 promoter act: 2.2µM*; ELG1 genotox: inconclusive

Results for CCC(=O)Nc1ccc(NC(=O)c2cc3ccccc3o2)c(OC)c1 ?
FLuc modulator: inconclusive; Rab9 promoter act: 4µM*; NPC1 promoter act: 2.5µM*; ELG1 genotox: inconclusive

What do the screens show for `CCn1c(NCc2ccccc2Cl)nc2ccccc21`?
FLuc modulator: 19µM*; SMN2 splice enh: inconclusive; Rab9 promoter act: 29%; NPC1 promoter act: 19%; ELG1 genotox: 1%

What do the screens show for `O=C1c2cccc3c(O)ccc(c23)C(=O)N1c1ccc(Cl)cc1`?
FLuc modulator: 17µM*; Rab9 promoter act: 0.79µM*; NPC1 promoter act: 3.5µM*; ELG1 genotox: 6%

How did O=C(O)c1cccc(-n2cccc2/C=C2/NC(=O)N(c3ccc(Cl)cc3)C2=O)c1 do in these assays?
FLuc modulator: 27µM*; SMN2 splice enh: 18%; Rab9 promoter act: -2%; NPC1 promoter act: 3%; ELG1 genotox: 2%

Results for C=CC[C@@H](CC(=O)N[C@@H](CO)Cc1ccccc1)C(=O)NC[C@@H](OC(=O)[C@@H](CC=C)CC(=O)OC(C)(C)C)c1ccccc1 ?
ELG1 genotox: 0%

Results for CCc1nnc(NC(=O)c2ccc(COc3ccccc3Cl)o2)s1 ?
FLuc modulator: -16%; Rab9 promoter act: 6%; NPC1 promoter act: -4%; ELG1 genotox: 9%

How did O=C(Nc1ccccc1)N1CC=C(c2ccccc2)CC1 do in these assays?
FLuc modulator: 4.8µM*; SMN2 splice enh: 13µM*; Rab9 promoter act: 1.6µM*; NPC1 promoter act: 2.2µM*; ELG1 genotox: 2.6µM*

Results for CCN(CC)c1ccc(C(=O)Nn2cnc3ccccc3c2=O)cc1 ?
FLuc modulator: inconclusive; Rab9 promoter act: 16%; NPC1 promoter act: 3%; ELG1 genotox: 7%

What do the screens show for `c1ccc2c(c1)oc1c(Nc3ccc4c(c3)OCO4)ncnc12`?
FLuc modulator: 2.1µM*; SMN2 splice enh: inconclusive; Rab9 promoter act: 1µM*; NPC1 promoter act: 1.4µM*; ELG1 genotox: 5.8µM*

Results for COc1cc(NC(=O)c2cc(C)nc3c2c(C)nn3-c2ccccc2Cl)cc(OC)c1 ?
FLuc modulator: 6%; SMN2 splice enh: -15%

What do the screens show for `COc1cccc(Nc2ncc3nc(-c4ccccc4)c(=O)n(C4CC4)c3n2)c1`?
SMN2 splice enh: 4%

What do the screens show for `COc1cccc(OCCCCSc2ncccn2)c1`?
FLuc modulator: inconclusive; SMN2 splice enh: 18%; Rab9 promoter act: 16%; NPC1 promoter act: 13%; ELG1 genotox: inconclusive
